The full list was thinned out, with hits kept by preference.
DUX4 inh: blocks DUX4-driven transcriptional activation; activity change, negative = inhibition, % (concentration not given with the values); 293T-iDUX4 ZSCAN4-Gaussia luciferase reporter, 24 h; active compounds read low; 37,000 tested, 0.8% active;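 active = mean inhibition of at least 10% in the main channel, exceeding the control channel by a set limit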;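 note: 0% = median of neutral control wells and -100% = median of positive control wells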
* = called active by the depositor; ! = a repeat was not active.

SMILES	DUX4 inh
O=S(=O)(c1ccc(F)cc1)N1CCCCN2[C@H](C1)[C@@H](c1ccc(C#CC3CC3)cc1)[C@@H]2CO	-1.8
CCCNC(=O)N(C)C[C@H]1N[C@@H](CO)[C@@H]1c1ccc(C2=CCCCC2)cc1	2.4
COc1cccc(S(=O)(=O)Nc2ccc3c(c2)C(=O)N(C)C[C@H](OC)[C@@H](C)CN(Cc2ccccc2F)[C@H](C)CO3)c1	-3.7
C/C=C/c1ccc([C@H]2[C@@H](CO)N3CCCCN(C(=O)Nc4ccc(F)cc4)C[C@@H]23)cc1	14.7
C[C@@H]1CN([C@H](C)CO)C(=O)c2c(c3ccccc3n2C)-c2ccccc2CO[C@H]1CN(C)Cc1ccc(C(F)(F)F)cc1	3.3
COc1ccc(S(=O)(=O)Nc2ccc3c(c2)OC[C@H](C)NC[C@@H](C)[C@@H](OC)CN(C)C3=O)cc1	2.7
CN1[C@@H]2c3ccc(-c4ccccc4)c(=O)n3C[C@H]1[C@H](CO)[C@H]2C(=O)N1CCC(Cc2ccccc2)CC1	-5.8
CC(C)(O)C#Cc1ccc([C@H]2[C@H]3CN(Cc4ccccc4F)CCCCN3[C@H]2CO)cc1	3.5
COc1cccc(CN2CCCCN3[C@H](CO)[C@H](c4ccc(-c5cccc(C#N)c5)cc4)[C@@H]3C2)c1	-3.2
COc1cccc(CN2[C@@H](CO)[C@H](c3ccccc3)C23CN(Cc2ccccc2OC)C3)c1	-44.5*
C[C@@H]1CN([C@H](C)CO)C(=O)c2c(c3ccccc3n2C)-c2ccccc2CO[C@H]1CN(C)S(=O)(=O)c1cccc(C#N)c1	12.8
N#Cc1cccc(-c2ccc3c(c2)[C@@H]2[C@@H](CCN2S(=O)(=O)c2ccccc2)[C@@H](CO)N3)c1	-4.5
C[C@H](CO)N1C[C@H](C)[C@H](CN(C)Cc2ccc3c(c2)OCO3)OCc2ccccc2-c2ccccc2C1=O	-6.2
C[C@H](CO)N1C[C@H](C)[C@@H](CN(C)Cc2ccc3c(c2)OCO3)OCc2ccccc2-c2ccccc2C1=O	8.3
C[C@H]1CN([C@@H](C)CO)C(=O)c2c(c3ccccc3n2C)-c2ccccc2CO[C@@H]1CN(C)Cc1cccc(C(=O)O)c1	3.2
C[C@H]1CN([C@@H](C)CO)C(=O)c2ccccc2-c2ccccc2CO[C@@H]1CN(C)Cc1cccc(C(F)(F)F)c1	-37.5*
COc1ccc2c3c(n(C)c2c1)[C@@H](CO)N(S(C)(=O)=O)CC31CN(C(=O)C2CC2)C1	19.4
Cc1ccccc1S(=O)(=O)N(C)C[C@H]1OCc2ccccc2-c2c(n(C)c3ccccc23)C(=O)N([C@H](C)CO)C[C@@H]1C	-35.3*
COc1cccc(S(=O)(=O)N2C[C@@H]3N[C@H](C2)C3c2ccc(-c3ccccc3F)cc2)c1 (some centres undefined)	-68.6*!
CN(C)C(=O)c1cccc(-c2ccc(C3[C@H]4CNC[C@@H]3N4Cc3ccc4c(c3)OCO4)cc2)c1 (some centres undefined)	7.8
O=C(C[C@@H]1C[C@H]2c3cc(NC(=O)Nc4ccc(C(F)(F)F)cc4)ccc3O[C@H]2[C@H](CO)O1)NCc1ccc(Cl)cc1	-37.1*
CC(C)NC(=O)N[C@H]1C=C[C@H](CC(=O)NCCCN(C)C)O[C@@H]1CO	4.2
CC(=O)N(C)C[C@@H]1OCc2ccccc2-c2c(n(C)c3ccccc23)C(=O)N([C@@H](C)CO)C[C@H]1C	17.2
COc1ccc2c3c(n(C)c2c1)[C@@H](CO)N(C(=O)c1cccnc1)CC31CCN(C)CC1	0.7
CN(C)C(=O)c1ccc(-c2ccc(C3[C@@H]4CN(Cc5ccc6c(c5)OCO6)C[C@H]3N4)cc2)cc1 (some centres undefined)	-29.7*!
SMILES	DUX4 inh
O=C([C@H]1[C@H](CO)[C@H]2Cn3c(ccc(C4=CCCCC4)c3=O)[C@@H]1N2Cc1nccs1)N1CCCCC1	-5.6
Cc1ccccc1S(=O)(=O)N1[C@H](C#N)[C@H](c2ccc(-c3ccc(F)cc3)cc2)[C@H]1CO	-4.4
COc1cccc(CN2CCCCN3[C@H](CO)[C@@H](c4ccc(-c5cccnc5)cc4)[C@H]3C2)c1	5.3
O=C(Nc1ccccc1F)N1CCCCN2[C@H](CO)[C@H](c3ccc(C#Cc4cccnc4)cc3)[C@H]2C1	-36.1*
CN(C)C(=O)[C@@H]1[C@@H](CO)[C@@H]2Cn3c(ccc(-c4ccncc4)c3=O)[C@@H]2N1Cc1ccccc1	5.5
COc1cccc(S(=O)(=O)N2C[C@@H]3N[C@H](C2)C3c2ccc(-c3ccccc3C)cc2)c1 (some centres undefined)	-35.6*!
COCC(=O)N1CC2(C1)CN(Cc1ccccc1Cl)[C@H](CO)c1[nH]c3cc(OC)ccc3c12	-4.8
OC[C@H]1[C@H](c2ccc(C#Cc3cccnc3)cc2)[C@@H]2CN(Cc3ccccc3F)CCCCN12	-38.1*
C[C@H]1CN([C@@H](C)CO)C(=O)c2c(c3ccccc3n2C)-c2ccccc2CO[C@@H]1CN(C)Cc1ccc(C(=O)O)cc1	16.3
CN(C)C(=O)c1cccc(-c2ccc(C3[C@H]4CNC[C@@H]3N4S(=O)(=O)Cc3ccccc3)cc2)c1 (some centres undefined)	8.9
O=C(C[C@H]1C=C[C@H](NC(=O)c2cccnc2)[C@H](CO)O1)NCc1ccncn1	8.3
COc1ccc2c3c(n(C)c2c1)[C@@H](CO)NCC31CN(Cc2ccc(-c3ccccn3)cc2)C1	-3.0
O=C(Nc1ccccc1F)N1CCCCN2[C@H](C1)[C@H](c1ccc(C#Cc3cccnc3)cc1)[C@@H]2CO	-9.9
CCCNC(=O)N1[C@H](C#N)[C@H](c2ccc(C#Cc3ccc(F)cc3)cc2)[C@@H]1CO	3.2
COc1ccc2c3c([nH]c2c1)[C@H](CO)N(Cc1cc(F)ccc1F)CC31CCN(C(=O)CN(C)C)CC1	-9.0
CCCC(=O)N1CC2(C1)CN(Cc1ccc(Cl)cc1)[C@H](CO)c1[nH]c3cc(OC)ccc3c12	-80.4*
COc1ccccc1S(=O)(=O)N1C[C@@H]2N[C@H](C1)C2c1ccc(-c2ccncc2)cc1 (some centres undefined)	-4.6
Cc1cccc(-c2ccc([C@@H]3[C@@H](CO)N4CCCCN(CCC(F)(F)F)C[C@H]34)cc2)c1	14.3
C[C@@H]1CN([C@@H](C)CO)C(=O)c2cc(NC(=O)CCCCCC(=O)Nc3ccccc3N)ccc2O[C@@H]1CN(C)C(=O)Nc1ccc(C(F)(F)F)cc1	4.4
CC(C)[C@H]1C(=O)N[C@H](c2ccccc2)CC=CC[C@@H](C)Oc2ccccc2C(=O)N1C (mixture of isomers)	-2.8
COc1cccc(S(=O)(=O)N2CCCCN3[C@@H](CO)[C@H](c4ccc(-c5cccnc5)cc4)[C@@H]3C2)c1	-3.8
CCCC(=O)Nc1ccc2c(c1)OC[C@@H](C)N(C(=O)CN(C)C)C[C@H](C)[C@H](OC)CN(C)C2=O	1.0
C[C@H]1CCCCO[C@H](CN(C)S(=O)(=O)c2ccccc2)[C@@H](C)CN([C@@H](C)CO)C(=O)c2cc(NS(C)(=O)=O)ccc2O1	0.2
OC[C@@H]1Nc2ccc(-c3ccc(F)cc3)cc2[C@H]2[C@@H]1CCN2Cc1ccc(F)cc1	-3.2
COc1ccc2c3c(n(C)c2c1)[C@H](CO)N(C(=O)c1ccncc1)CC31CCN(C(C)=O)CC1	20.8
COc1cccc(NC(=O)N2C[C@H](O)COC[C@@H]3O[C@H](CC(=O)NC4CCCC4)CC[C@H]32)c1	10.3
COc1cccc(S(=O)(=O)Nc2ccc3c(c2)C(=O)N(C)C[C@@H](OC)[C@H](C)CN(Cc2ccccc2F)[C@H](C)CO3)c1	-25.9*
O=S(=O)(c1ccccc1)N1CCCCN2[C@H](CO)[C@H](c3ccc(C#CC4CCCC4)cc3)[C@@H]2C1	22.9
